# Counter-ions that a name gives are not always drawn.
# Test system: S. cerevisiae NKY1551 his4x/his4B, sporulating;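 active = HIS4 sensitivity z-score above 5 vs DMSO controls; inactive = score 5 or below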
# Test: HIS4 meiotic recombination assay sensitivity score (z-score vs DMSO controls); higher = stronger inhibition of sporulation/recombination, active = hit call of the paper
# Protocol: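 NIH Clinical Collection compounds were added 1:100 from stock (about 100 µM final) to S. cerevisiae. Growth: average doubling time (AvgG) over 24 h of BY4741 (wild-type) or AD1-9 (drug-efflux-pump deficient) in rich media. HIS4: the his4x/his4B heteroallelic recombination reporter strain (SK1) was sporulated 5 h with compound at 30°C, then colony density was read on -his plates after 48 h. Sensitivity score = (compound − mean of 8 DMSO controls)/SD of DMSO controls. Hit cutoffs are >2 for growth and >5 for sporulation.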
row,Structure (SMILES),HIS4 meiotic recombination assay sensitivity score
1,"COc1cc(C[C@@H](CO)[C@H](CO)Cc2ccc(O)c(OC)c2)ccc1O [Secoisolariciresinol] (stock concentration (mM, diluted 1:100): 10)",-0.73 (inactive)
2,"c1cnc(N2CCN(Cc3ccc4c(c3)OCO4)CC2)nc1 [Piribedil] (stock concentration (mM, diluted 1:100): 9.7)",-0.82 (inactive)
3,"CNCC[C@H](Oc1cccc2ccccc12)c1cccs1 [Duloxetine] (stock concentration (mM, diluted 1:100): 10)",-1.33 (inactive)
4,"CS(=O)(=O)c1ccc(C2=C(c3ccccc3)C(=O)OC2)cc1 [Rofecoxib] (stock concentration (mM, diluted 1:100): 10)",-1.67 (inactive)
5,"CNCC[C@@H](Oc1ccccc1C)c1ccccc1 [Atomexetine hydrochloride] (stock concentration (mM, diluted 1:100): 8.7)",10.1 (active)
6,"CC12CC3CC(C)(C1)CC(N)(C3)C2 [Memantine hydrochloride] (stock concentration (mM, diluted 1:100): 8.3)",1.61 (inactive)
7,"COc1cc(C(=O)NS(=O)(=O)c2ccccc2C)ccc1Cc1cn(C)c2ccc(NC(=O)OC3CCCC3)cc12 [Zafirlukast] (stock concentration (mM, diluted 1:100): 10)",1 (inactive)
8,"O=C1c2cccc3c2[C@H](CCC3)CN1[C@@H]1CN2CCC1CC2 [Palonosetron hydrochloride] (stock concentration (mM, diluted 1:100): 10)",5.73 (active)
9,"Nc1nnc(-c2cccc(Cl)c2Cl)c(N)n1 [Lamotrigine] (stock concentration (mM, diluted 1:100): 10.3)",-1.72 (inactive)
10,"CN1C(C(=O)Nc2ccccn2)=C(O)c2ccccc2S1(=O)=O [Piroxicam] (stock concentration (mM, diluted 1:100): 10)",0.11 (inactive)
11,"CCS(=O)(=O)CCn1c([N+](=O)[O-])cnc1C [Tinidazole] (stock concentration (mM, diluted 1:100): 10)",-1.77 (inactive)
12,"CN(C)CCOc1ccc(/C(=C(/CCCl)c2ccccc2)c2ccccc2)cc1 [Toremifene citrate] (stock concentration (mM, diluted 1:100): 10)",3.57 (inactive)
13,"Cc1c(OCC(F)(F)F)ccnc1C[S+]([O-])c1nc2ccccc2[nH]1 (stereo not given) [Lansoprazole] (stock concentration (mM, diluted 1:100): 10.1)",1.42 (inactive)
14,"CC1=Nc2ccc(Cl)cc2S(=O)(=O)N1 [Diazoxide] (stock concentration (mM, diluted 1:100): 10)",-1.19 (inactive)
15,"CCC1=C(C)CN(C(=O)NCCc2ccc(S(=O)(=O)NC(=O)N[C@H]3CC[C@H](C)CC3)cc2)C1=O [Glimepiride] (stock concentration (mM, diluted 1:100): 7.7)",1.27 (inactive)
16,"NC(=O)OCC(COC(N)=O)c1ccccc1 [Felbamate] (stock concentration (mM, diluted 1:100): 14)",-0.45 (inactive)
17,"CCOC(=O)[C@H](CCc1ccccc1)N[C@H]1CCc2ccccc2N(CC(=O)O)C1=O [Benazepril hydrochloride] (stock concentration (mM, diluted 1:100): 9.2)",0.2 (inactive)
18,"C=CCc1ccc(O)c(-c2ccc(O)c(CC=C)c2)c1 [Honokiol] (stock concentration (mM, diluted 1:100): 10.1)",-1.68 (inactive)
19,"CCN1CCC[C@H]1CNC(=O)c1c(O)c(Cl)cc(Cl)c1OC [Raclopride] (stock concentration (mM, diluted 1:100): 10)",-0.66 (inactive)
20,"CCN1CCN(c2cc3c(cc2F)c(=O)c(C(=O)O)cn3C2CC2)CC1 [Enrofloxacin] (stock concentration (mM, diluted 1:100): 10)",1.36 (inactive)

row,Structure (SMILES),HIS4 meiotic recombination assay sensitivity score
1,"NC(N)=Nc1nc(CSCC/C(N)=N/S(N)(=O)=O)cs1 [Famotidine] (stock concentration (mM, diluted 1:100): 10)",-0.42 (inactive)
2,"O=c1c(O[C@@H]2O[C@H](CO)[C@@H](O)[C@H](O)[C@H]2O)c(-c2ccc(O)c(O)c2)oc2cc(O)cc(O)c12 [Isoquercetrin] (stock concentration (mM, diluted 1:100): 10)",-0.48 (inactive)
3,"O=C(CCCN1CC=C(n2c(=O)[nH]c3ccccc32)CC1)c1ccc(F)cc1 [Droperidol] (stock concentration (mM, diluted 1:100): 10)",-0.15 (inactive)
4,"CCC(C)(C)N=C(NC#N)Nc1cccnc1 [Tocris-1355] (stock concentration (mM, diluted 1:100): 9.9)",-1.39 (inactive)
5,"CN1CCC(=C2c3ccccc3CCc3sccc32)CC1 [Pizotyline] (stock concentration (mM, diluted 1:100): 10)",9.23 (active)
6,"CN1CCC(=C2c3ccccc3C=Cc3ccccc32)CC1 [Cyproheptadine hydrochloride] (stock concentration (mM, diluted 1:100): 10)",6.95 (active)
7,"C[C@]12CCC(=O)C=C1CC[C@@H]1[C@@H]2CC[C@@]2(C)[C@H]1CC[C@]2(O)C(=O)CO [Cortodoxone] (stock concentration (mM, diluted 1:100): 10)",0.86 (inactive)
8,"O=C(O[C@@H]1C[C@@H]2C[C@H]3C[C@H](C1)N2CC3=O)c1c[nH]c2ccccc12 [Dolasetron mesylate] (stock concentration (mM, diluted 1:100): 10.4)",-3.34 (inactive)
9,"CO[C@H]1/C=C/O[C@@]2(C)Oc3c(C)c(O)c4c(c3C2=O)C2=NC3(CCN(CC(C)C)CC3)NC2=C(NC(=O)/C(C)=C\C=C\[C@H](C)[C@H](O)[C@@H](C)[C@@H](O)[C@@H](C)[C@H](OC(C)=O)[C@@H]1C)C4=O [Rifabutin] (stock concentration (mM, diluted 1:100): 10)",-1.4 (inactive)
10,"CNNCc1ccc(C(=O)NC(C)C)cc1 [Procarbazine hydrochloride] (stock concentration (mM, diluted 1:100): 8.6)",-1.19 (inactive)
11,"O=c1[nH]cnc2c1ncn2[C@H]1CC[C@@H](CO)O1 [Didanosine] (stock concentration (mM, diluted 1:100): 10.1)",0.35 (inactive)
12,"Cc1c(O)c(=O)ccn1C [Deferiprone] (stock concentration (mM, diluted 1:100): 10)",-0.12 (inactive)
13,"CN(C)CC[C@@H](c1ccc(Cl)cc1)c1ccccn1 [Dexchlorpheniramine maleate] (stock concentration (mM, diluted 1:100): 7)",2.35 (inactive)
14,"Clc1ccccc1C(c1ccccc1)(c1ccccc1)n1ccnc1 [Clotrimazole] (stock concentration (mM, diluted 1:100): 10)",-0.98 (inactive)
15,"COc1cc(CNC(=O)CCCC/C=C/C(C)C)ccc1O [Capsaicin] (stock concentration (mM, diluted 1:100): 10)",2.12 (inactive)
16,"C/C=C1\[C@H]2C=C(C)C[C@]1(N)c1ccc(=O)[nH]c1C2 [Huperzine a] (stock concentration (mM, diluted 1:100): 10)",-0.7 (inactive)
17,"CC(C)[C@H]1CC[C@H](C(=O)N[C@H](Cc2ccccc2)C(=O)O)CC1 [Nateglinide] (stock concentration (mM, diluted 1:100): 10)",-0.37 (inactive)
18,"Cc1[nH]cnc1CN1CCc2c(c3ccccc3n2C)C1=O [Alosetron hydrochloride] (stock concentration (mM, diluted 1:100): 8.9)",-3.51 (inactive)
19,"CCN(CC)C(=O)C1(c2ccccc2)CC1CN (stereo not given) [Milnacipran] (stock concentration (mM, diluted 1:100): 10)",-0.19 (inactive)
20,"Cc1nccn1CC1CCc2c(c3ccccc3n2C)C1=O (stereo not given) [Ondansetron hcl] (stock concentration (mM, diluted 1:100): 8.9)",-0.73 (inactive)
